Assay results as given in ChEMBL document CHEMBL4513135, “CO-ADD screening of IQOG CSIS (Spain) compounds”.
Several values for one entry are separate records, joined by “and”; a condition that tells them apart may be missing. Identical values can stand only once. Potency and affinity values are given separately.

What was measured:
Staphylococcus aureus = conditions: Concentration 32 ug.mL-1, ASSAY_TEST Inhibition of Bacterial Growth, detection method Absorption (OD600), MEDIA CAMHB, plate type 384well, NBS, CORNING #3640, time 18 hr
Escherichia coli = conditions: Concentration 32 ug.mL-1, ASSAY_TEST Inhibition of Bacterial Growth, detection method Absorption (OD600), MEDIA CAMHB, plate type 384well, NBS, CORNING #3640, time 18 hr

SMILES | Inhibition (Staphylococcus aureus) [%] | Inhibition (Escherichia coli) [%] | Inhibition (Staphylococcus aureus; 32 ug/mL) | Inhibition (Escherichia coli; 32 ug/mL)
C#CCN(Cc1ccccc1)c1nc(N)c(C#N)c(-c2ccccc2)c1C#N | 11.64 | -2.54 | – | –
C#CCNc1ncccn1 | 40.44 | -0.02 | – | –
COc1cccc(C2c3c(nc4c(c3N)CCCC4)Oc3ccc4ccccc4c32)c1 (configuration not stated) | 4.84 | -1.02 | – | –
CCOC(=O)C1=C(C)OC(N)=C(C#N)C1c1ccc(OC)cc1 (configuration not stated) | 9.52 | -2.05 | – | –
N#CC1=C(Cl)Oc2c(ccc3ccccc23)C1c1ccccc1[N+](=O)[O-] (configuration not stated) | 15.73 | -14.23 | – | –
Cn1c(CNNC(=O)c2ccco2)cc2ccccc21 | 1.86 | 21.64 | – | –
CC(C)(C)OC(=O)Nc1ncccc1Br | 38.27 | -5.45 | – | –
C#CCN1CCc2nc3nc(N(C)C)c(C#N)cc3c(N)c2C1 | 32.37 | -3.45 | – | –
N#CC1=C(N)Oc2c(ccc3ccccc23)C1c1c(Cl)cccc1Cl (configuration not stated) | 8.27 | 6.46 | – | –
C=C1CN(C)c2c(C#N)cc(C#N)c(=N)n21 | 13.03 | -14.43 | – | –
Cc1ccc(S(=O)(=O)N[C@H]2CC[C@H](O)CC2)cc1 | 22.82 | -6.91 | – | –
N#Cc1cc(C#N)c(N2CCCC2)nc1N | 51.19 | -9.12 | – | –
C#CCN1CCc2nc3nc(NC4CCN(Cc5ccccc5)CC4)c(C#N)cc3c(N)c2C1 | 26.68 | -8.32 | – | –
C#CCN(C)c1nc(NCC2CCN(Cc3ccccc3)CC2)c(C#N)c(-c2ccccc2)c1C#N.Cl | 36.49 | -7.12 | – | –
CCOc1nc2nc(C)c(C=C3CCN(Cc4ccccc4)CC3)cc2c(-c2ccccc2)c1C#N | 33.88 | -8.83 | – | –
COc1ccc2c(c1)cc(C(=O)Nc1ccccc1)n2C | 20.93 | -8.29 | – | –
COc1ccc(C=C2N=C(c3ccccc3)SC2=O)cc1 | 12.36 | 7.03 | – | –
CCOC(=O)c1c(C)[nH]c(=O)c(C#N)c1-c1ccccc1 | 37.77 | -18.87 | – | –
COC(=O)C(=Cc1ccc(OC)cc1)NC(C)=O | 16.29 | 8.29 | – | –
C#CCN(C)Cc1cc2cc(OCCCCC3CCN(Cc4ccccc4)CC3)ccc2n1C | 38.42 | -8.55 | – | –
COc1ccc(C2c3ccc4ccccc4c3OC(=NBr)C2(Br)C#N)cc1OC (configuration not stated) | 21.78 | -14.95 | – | –
N#CC1=C(Cl)Oc2c(ccc3ccccc23)C1c1ccc([N+](=O)[O-])cc1 (configuration not stated) | 7.21 | -24.25 | – | –

SMILES | Inhibition (Staphylococcus aureus) [%] | Inhibition (Escherichia coli) [%] | Inhibition (Staphylococcus aureus; 32 ug/mL) | Inhibition (Escherichia coli; 32 ug/mL)
O=C(COc1ccc2ccccc2c1)N/N=C/c1c[nH]c2ccccc12 | 3.21 | 6.84 | – | –
CCOC(=O)c1cc2c(N)c3c(nc2nc1C)CCCC3 | 8.67 | -8.78 | – | –
CC(C)C(=O)N/N=C/c1c[nH]c2ccccc12 | 10.48 | 9.69 | – | –
C1CNCCNCCNCCNC1 | 30 | 9.31 | – | –
C#CCN(C)c1cc(C)nc(C)n1 | 21.48 | -8.55 | – | –
N#Cc1c(Cl)nc(Cl)c(C#N)c1-c1ccccc1 | 37.97 | -3.96 | – | –
NC1(C(=O)O)CC1c1ccc2c(c1)OCO2 (configuration not stated) | -7.05 | -7.79 | – | –
Cc1nc(Nc2ccccc2)c2cnn(-c3ccccc3)c2n1 | 6.87 | 6.44 | – | –
N#Cc1c(N)nc(O)c(C#N)c1-c1ccccc1 | 4.47 | -25.59 | – | –
COC(=O)/C(=C/c1ccc(O)cc1)NC(=O)c1ccccc1 | 4.82 | 15.96 | – | –
C#CCNc1nc(NC2CCN(Cc3ccccc3)CC2)c(C#N)cc1C#N.Cl | -1.55 | -6.24 | – | –
COc1cccc(C2C(C#N)=C(N)Oc3ccc4ccccc4c32)c1 (configuration not stated) | 40.42 | -5.36 | – | –
Cn1cc(C=O)c2ccccc21 | -0.04 | -4.32 | – | –
CCOC(=O)C1=C(C)OC(N)=C(C#N)C1c1cccnc1 (configuration not stated) | -6.34 | -11.43 | – | –
COc1ccc(-c2cc(-c3cc4c(C)cc(C)cc4nc3Cl)cc(=O)[nH]2)cc1 | 21.85 | -16.03 | – | –
N#Cc1cc2c(N)c3c(nc2nc1Cl)CCCC3 | 35.71 | -0.19 | – | –
C#CCNc1nc(N)c(C#N)c(-c2ccccc2)c1C#N | 3.95 | 15.49 | – | –
N#CCC(=C(C#N)C#N)c1ccccc1 | 11.65 | 4.41 | – | –
N#Cc1cc(C#N)c(NC2CCN(Cc3ccccc3)CC2)nc1N | – | – | 23.9% and 14.84% | -6.37% and -14.46%
O=C(COc1ccc2ccccc2c1)NNCc1c[nH]c2ccccc12 | 3.31 | 7.68 | – | –
O=C(Cc1c[nH]c2ccccc12)N/N=C/c1ccco1 | 4.9 | -3.66 | – | –
N#CC1=C(N)Oc2c(ccc3ccccc23)C1c1ccccc1 (configuration not stated) | 23.38 | -4.89 | – | –

SMILES | Inhibition (Staphylococcus aureus) [%] | Inhibition (Escherichia coli) [%] | Inhibition (Staphylococcus aureus; 32 ug/mL) | Inhibition (Escherichia coli; 32 ug/mL)
c1ccc(-c2nc3c4cnn(-c5ccccc5)c4ncn3n2)cc1 | 14.04 | 8.07 | – | –
CC1=C(C(=O)N2[C@@H]3C[C@H]4CCC3(CS2(=O)=O)C4(C)C)C(c2ccccc2)C(C#N)=C(N)O1 (some centres not stated) | -1.02 | 15 | – | –
Nc1c2c(nc3c1CC(c1c(Cl)cccc1Cl)C(=O)N3)CCCC2 (configuration not stated) | 22.21 | 31.42 | – | –
CCC(CC)NNC(=O)c1c[nH]c2ccccc12.Cl | 4.35 | 0.83 | – | –
NC(=O)N/N=C/c1c[nH]c2ccccc12 | 3.48 | 5.19 | – | –
C#CCN(C)c1nc(OC)c(C#N)cc1C#N | 10.54 | -19.1 | – | –
C#CCNc1nc(N)c(C#N)cc1C#N | -1.17 | -11.19 | – | –
Cn1ccnc1C1C(C#N)=C(N)Oc2c1ccc1cccnc21 (configuration not stated) | 12.96 | -14.85 | – | –
Cc1nc2c3cnn(-c4ccccc4)c3ncn2n1 | 15.5 | 11.4 | – | –
CNN=C1N=C(SCc2ccccc2)SC1=O | 8.05 | 4.4 | – | –
N#Cc1c(N)nc2[nH]nc(N)c2c1-c1ccccc1 | 40.83 | -6.5 | – | –
C/C(Cc1ccccc1)=N/NC(=O)c1c[nH]c2ccc(O)cc12 | 7.12 | 8.13 | – | –
Cn1c(CO)cc2cc(OCCCC3CCN(Cc4ccccc4)CC3)ccc21 | 7.02 | -17.9 | – | –
COc1cc(C2C(C#N)=C(N)Oc3c2ccc2ccccc32)ccc1O (configuration not stated) | 50.2 | -13.64 | – | –
COc1nc2nc3c(c(N)c2cc1C#N)CCCC3.Cl | 7.17 | -4.74 | – | –
Cl.ClCCCCN1CCCCC1 | 1.62 | -1.96 | – | –
C#CCN1CCc2nc3nc(N4CCCC4)c(C#N)cc3c(N)c2C1 | 24.32 | -2.2 | – | –
COC(=O)C1(NC(=O)c2ccccc2)CC1c1ccccc1 (configuration not stated) | 1.83 | -4.02 | – | –
N#CC1(Br)C(=NBr)Oc2c(ccc3ccccc23)C1c1ccccc1[N+](=O)[O-] (configuration not stated) | 52.21 | -16.66 | – | –
N#Cc1cc2c(N)c3c(nc2nc1Cl)CCN(Cc1ccccc1)C3 | 31.61 | -4.39 | – | –
CCOc1nc2nc3c(c(N)c2cc1C#N)CCCC3 | -2.29 | -2.83 | – | –
CC1CC(=O)Nc2c1c(Cl)nc1nc3c(c(N)c21)CCCC3 (configuration not stated) | 34.68 | -17.09 | – | –

SMILES | Inhibition (Staphylococcus aureus) [%] | Inhibition (Escherichia coli) [%] | Inhibition (Staphylococcus aureus; 32 ug/mL) | Inhibition (Escherichia coli; 32 ug/mL)
CCOC(=O)C1=C(C)Oc2nc3c(c(N)c2C1c1ccc(O)c(OC)c1)CCC3 (configuration not stated) | -3.09 | -6.01 | – | –
COC1=C(C#N)C(c2ccccc2)C(C=O)=C(Cl)N1 (configuration not stated) | 40.42 | -6.81 | – | –
CCOc1nc(N)c(C#N)c(-c2ccccc2)c1C#N | 44.16 | -9.76 | – | –
c1ccc(COc2ccc3[nH]ccc3c2)cc1 | 4.67 | 3.23 | – | –
O=C(NNCc1ccco1)c1cc2ccccc2[nH]1 | -6.59 | -6.94 | – | –
CCOC(=O)c1cc2cc(OC)ccc2n1C | -7.5 | -9.48 | – | –
COc1ccc2c(c1)cc(CN(C)C)n2C | -0.93 | -1.4 | – | –
O=C(Cc1c[nH]c2ccccc12)NNCCc1ccccc1 | 4.22 | 5.19 | – | –
CCOC(=O)c1c[nH]c2ccc(OC)cc12 | 4.86 | 9.94 | – | –
CCOC(=O)c1cc(C#N)c(N)nc1C | 8.2 | -11.35 | – | –
COc1nc(N)c(C#N)c(-c2ccccc2)c1C#N | 26.81 | -3.07 | – | –
COC(=O)C(=Cc1ccccc1)NC(=O)c1ccccc1 | 11.82 | 6.08 | – | –
Cn1c(C(=O)NCc2ccccc2)cc2cc(OCCCC3CCN(Cc4ccccc4)CC3)ccc21 | 21.45 | -9.22 | – | –
O=C(O)C(=Cc1ccccc1)NC(=O)c1ccccc1 | 14.72 | 9.37 | – | –
COc1ccc2c(c1)cc(CO)n2C | 3.66 | 11.03 | – | –
Cc1ccc2nc(Cl)c(/C=N/NCc3ccccc3)cc2c1 | 26.2 | 22.89 | – | –
O=C(N/N=C/c1c[nH]c2ccccc12)C(c1ccccc1)c1ccccc1 | 7.26 | 7.64 | – | –
N#Cc1cc(C#N)c(Cl)nc1Cl | 15.28 | -15.75 | – | –
COc1cc(Br)c(C=O)cc1OC | 28.77 | 5 | – | –
COc1ccc(C2c3c(ccc4ccccc34)OC(=NBr)C2(Br)C#N)cc1OC (configuration not stated) | 13.88 | -20.35 | – | –
